Out of some 5,600 compounds screened, about 390 (7%) showed an effect of 50% or more. The list comes from a sample in which strong results are over-represented; it also holds similar structures and randomly drawn compounds. Residues, ends and D or L forms follow the SMILES beside them.

The target of the experiment is T1, Protein deacetylase HDAC6 (Homo sapiens) (UniProt Q9UBN7).
T1 sequence (whole entry): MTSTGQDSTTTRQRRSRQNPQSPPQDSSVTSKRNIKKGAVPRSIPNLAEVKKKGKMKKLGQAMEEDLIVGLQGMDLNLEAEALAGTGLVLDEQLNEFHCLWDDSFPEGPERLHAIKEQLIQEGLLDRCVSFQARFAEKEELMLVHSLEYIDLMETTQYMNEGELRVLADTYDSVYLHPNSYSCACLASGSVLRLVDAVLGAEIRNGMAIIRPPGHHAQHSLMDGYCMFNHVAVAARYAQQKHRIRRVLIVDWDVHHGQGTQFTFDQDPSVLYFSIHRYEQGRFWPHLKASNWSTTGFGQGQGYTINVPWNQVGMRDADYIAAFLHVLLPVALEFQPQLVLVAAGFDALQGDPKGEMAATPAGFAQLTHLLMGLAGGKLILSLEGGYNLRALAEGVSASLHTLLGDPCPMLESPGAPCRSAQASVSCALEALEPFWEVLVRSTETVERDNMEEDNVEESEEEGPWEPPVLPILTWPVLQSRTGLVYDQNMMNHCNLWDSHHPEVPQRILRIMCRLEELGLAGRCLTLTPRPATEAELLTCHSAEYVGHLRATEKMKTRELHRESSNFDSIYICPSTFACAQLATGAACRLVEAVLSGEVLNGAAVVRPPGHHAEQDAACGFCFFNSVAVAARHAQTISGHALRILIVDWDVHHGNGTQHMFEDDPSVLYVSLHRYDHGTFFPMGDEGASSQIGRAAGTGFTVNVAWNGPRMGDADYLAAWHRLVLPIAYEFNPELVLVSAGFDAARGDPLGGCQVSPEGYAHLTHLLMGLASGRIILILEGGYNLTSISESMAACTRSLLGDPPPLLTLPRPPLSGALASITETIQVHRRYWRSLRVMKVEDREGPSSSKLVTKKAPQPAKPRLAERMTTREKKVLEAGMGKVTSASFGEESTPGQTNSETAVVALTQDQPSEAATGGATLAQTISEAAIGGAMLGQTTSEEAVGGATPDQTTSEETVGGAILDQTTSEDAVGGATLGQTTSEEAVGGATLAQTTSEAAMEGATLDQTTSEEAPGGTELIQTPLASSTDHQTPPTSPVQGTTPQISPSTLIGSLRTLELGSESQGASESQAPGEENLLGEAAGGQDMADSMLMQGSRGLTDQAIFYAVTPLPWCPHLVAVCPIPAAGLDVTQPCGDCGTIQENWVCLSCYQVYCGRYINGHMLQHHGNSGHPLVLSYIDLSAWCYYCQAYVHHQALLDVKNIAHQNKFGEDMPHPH
As to conditions: at 10 µM.
Broadly, the inhibition is the change of the read-out against control, counted positive when it falls. In the case of `CC(C)[C@H](C(=O)Nc1ccc(C(=O)NO)cc1)c1ccccc1`, the inhibition is 101%.
On to `CCC[C@@H](NC(=O)N1C(=O)C(CC)(CC)[C@@H]1Oc1ccc(C(=O)N2CCN(C)CC2)cc1)c1ccc2c(c1)OCO2`, for which the inhibition was 9.19%.
To `COc1cc(/C=C/c2ccc(OC)cc2OC)cc(OC)c1` belongs 86.2%; to `C=C[C@]1(C)CC[C@@H](C(=C)C)C[C@H]1C(=C)C`, 7.53%; to `CC1CS(=O)(=O)CCN1/N=C/c1ccc([N+](=O)[O-])o1` (configuration not stated), -9.63%.
As to `CN(C)CCC(O)(c1ccccc1)c1ccccc1Cl` (configuration not stated), the inhibition is 36.5%.
To `CCCn1c(=O)c2[nH]c(-c3cnn(Cc4cccc(C(F)(F)F)c4)c3)nc2n(CC)c1=O` belongs 101%; to `Cc1ncc(-c2csc(N=C(N)N)n2)[nH]1`, 3.96%.
With `O=C(Nc1cccc(Nc2ncc(Br)c(NCCc3cnc[nH]3)n2)c1)N1CCCC1` the figure was 41.2%; with `CN[C@@H]1CCc2[nH]c3ccc(C(N)=O)cc3c2C1`, 9.03%.
To `COc1ccc(Nc2ncnc3ccc(OC)cc23)cc1` belongs 27.1%.
For `O=C(O)CC(O)C(=O)O` (configuration not stated), the inhibition was 3.05%.
To `CCCC1(CCC)CCC2(CCN(CCCN(CC)CC)C2)CC1` belongs -1.4%.
To `CCCCNc1nc(N)c2[nH]c(=O)n(Cc3ccc(OCCN(C)C)nc3)c2n1` belongs -9.47%; to `CCCC(=O)C1(c2ccccc2)CCN(C(=O)[C@@H](Cc2ccc(OC)cc2)NC(=O)[C@@H](N)Cc2cncn2C)CC1`, 4.5%; to `COc1ccccc1C(=O)Nc1cccc(NC(=O)c2cccc(C)c2)c1`, 63.7%.
With `CCCOc1ccc(Br)cc1-c1cc(-c2ccc(Cl)cc2)[nH]c1-c1ccncc1` the figure was 4.47%; with `CN1CCc2cccc3c2[C@H]1Cc1ccc(O)c(O)c1-3`, -6.04%.
As for `O=C(O)/C=C/c1ccc(O)c(O)c1`, the inhibition worked out at -8.03%.
With `CN1CCCN=C1COC(=O)C(O)(c1ccccc1)C1CCCCC1` (configuration not stated) the figure was -6.61%; with `CN1CCCC(CN2c3ccccc3Sc3ccccc32)C1` (configuration not stated), 48.4%.
With `CCN(CC)c1ccc(/C=N/NC(=O)c2ccc(O)cc2)cc1`, the inhibition amounted to 80%.
To `C[C@H](NCc1ccc(OCc2ccccc2F)cc1)C(N)=O` belongs 69.4%; to `Nc1nc(N)nc(-c2cc(Cl)ccc2Cl)n1`, 17.2%.
In the case of `CN(C)c1ccc(C(=C2C=CC(=[N+](C)C)C=C2)c2ccc(N(C)C)cc2)cc1`, the inhibition stood at 79.1%.
As to `CN1CCCN=C1/C=C/c1cccs1`, the inhibition is 82.3%.
Take `O=C(O)c1nc(=O)[nH]c(=O)[nH]1`: the inhibition worked out at -2.71%.
With `Cc1ccc(N2CCN(CCC3NC(=O)c4ccccc43)CC2)cc1C` (configuration not stated) the figure was 0.62%.
As to `Cc1cc(Cn2cnc3c2C[C@@H](C(=O)O)N(C(=O)C(c2ccccc2)c2ccccc2)C3)ccc1N(C)C`, the inhibition stood at 17.5%.
With `Cc1ccc(S(N)(=O)=O)cc1` the figure was -0.54%.
To `CC(C)[C@@H]1CC[C@@H](C)C[C@H]1O` belongs 2.89%.
With `Oc1cccc(O)c1` the figure was 1.38%; with `c1ccc2[nH]c(-c3cscn3)nc2c1`, 97.3%; with `NC(=O)c1cccnc1`, 2.11%.
With `COc1ccc2[nH]c(SCc3ncc(C)c(OC)c3C)nc2c1`, the inhibition was 62.8%.
To `Cc1noc(NS(=O)(=O)c2cccc3c(N(C)C)cccc23)c1C` belongs 29.9%.
With `COc1cc(N)c(Cl)cc1C(=O)OCCN1CCCCC1` the figure was 6.86%.
With `Cc1ccc([N+](=O)[O-])cc1S(=O)(=O)N(C)C` the figure was 6.18%.
For the compound `CC1(C(=O)O)NCCc2cc(O)c(O)cc21` (configuration not stated), the inhibition was -7.17%.
For the compound `Nc1sc2c(c1C(=O)c1ccc(Cl)cc1)CCCC2`, the inhibition came out at 31.2%.
Turning to `O=C(c1cccc(Br)c1)N1CCC(N2CCCC2)CC1`, the inhibition was determined as 1.11%.
With `CNCCCOc1cc(F)c(-c2c(Cl)nc3ncnn3c2N[C@@H](C)C(F)(F)F)c(F)c1` the figure was 9.44%.
To `CN1c2ccccc2C(=O)N2CCc3c([nH]c4ccccc34)C21` (configuration not stated) belongs 36.3%.
To `COC(=O)/C=C/c1cccc(N(Cc2ccc(-c3ccc(N(C)C)cc3)cc2)C(=O)C2CCCCC2)c1` belongs -3.18%.
Consider `Cc1cc(OI)c(C(C)C)cc1-c1cc(C(C)C)c(OI)cc1C`, for which the inhibition turned out to be 7.55%.
To `O=C(O)COc1ccc(C(=O)c2cccs2)c(Cl)c1Cl` belongs 19.9%; to `COc1ccc(/C=C/C(=O)O)cc1`, -4.93%.
To `CC1(C)C(=O)N=C2C1=C(O)C(=O)c1ccccc12` belongs 24.8%.
`CCN(CC)CCOC(=O)C1(c2ccccc2)CCCC1`: the inhibition stood at 12.3%.
With `CCCCCCCCCCCCCCCC(=O)N[C@@H](CCC(=O)NCCCC[C@H](NC(=O)[C@H](C)NC(=O)[C@H](C)NC(=O)[C@H](CCC(N)=O)NC(=O)CNC(=O)[C@H](CCC(=O)O)NC(=O)[C@H](CC(C)C)NC(=O)[C@H](Cc1ccc(O)cc1)NC(=O)[C@H](CO)NC(=O)[C@H](CO)NC(=O)[C@@H](NC(=O)[C@H](CC(=O)O)NC(=O)[C@H](CO)NC(=O)[C@@H](NC(=O)[C@H](Cc1ccccc1)NC(=O)[C@@H](NC(=O)CNC(=O)[C@H](CCC(=O)O)NC(=O)[C@H](C)NC(=O)[C@@H](N)Cc1cnc[nH]1)[C@@H](C)O)[C@@H](C)O)C(C)C)C(=O)N[C@@H](CCC(=O)O)C(=O)N[C@@H](Cc1ccccc1)C(=O)N[C@H](C(=O)N[C@@H](C)C(=O)N[C@@H](Cc1c[nH]c2ccccc12)C(=O)N[C@@H](CC(C)C)C(=O)N[C@H](C(=O)N[C@@H](CCCNC(=N)N)C(=O)NCC(=O)N[C@@H](CCCNC(=N)N)C(=O)NCC(=O)O)C(C)C)[C@@H](C)CC)C(=O)O` the figure was 102%; with `O=C(CN1CCN(Cc2ccc3c(c2)OCO3)CC1)N1c2ccccc2Sc2ccccc21`, 8.76%.
To `CC(C)[C@@H](C)/C=C/[C@@H](C)[C@H]1CC[C@H]2/C(=C/C=C3\C[C@@H](O)CC[C@@H]3C)CCC[C@]12C` belongs 11.8%; to `CC(O)CCCCn1c(=O)c2c(ncn2C)n(C)c1=O` (configuration not stated), 14.8%; to `O=c1c2ccccc2oc2ccccc12`, 92.3%.
As for `Cc1c(CC(C)(C)C(=O)O)n(Cc2ccc(Cl)cc2)c2ccc(F)cc12`, the inhibition was determined as 3.54%.
With `O=C(O)c1cc(O)c2c3nc4ccccc4oc-3cc(=O)c2n1` the figure was 5.48%; with `O=C(c1ccc(F)cc1)N1CCC[C@H](c2nc(-c3ccc(F)cc3)no2)C1`, 10.8%.
To `COc1ccc(C(=O)NCc2ccc(OCCN(C)C)cc2)cc1OC` belongs 1.13%; to `O=C(O)CCC/C=C\CC1C(O)CC(O)C1/C=C/C(O)COc1cccc(Cl)c1` (racemic), 7.35%; to `CCOC(=O)C1=C(C)NC(c2ccccc2)=C(C(=O)OCc2ccc([N+](=O)[O-])cc2)C1C#Cc1ccccc1` (configuration not stated), -2.41%.
To `C(#Cc1nc2ncccc2nc1OCCN1CCCC1)c1ccccc1` belongs 30.5%; to `CCc1cccc(CC)c1NC(=O)N1Cc2[nH]nc(NC(=O)c3ccc(N4CCN(C)CC4)cc3)c2C1`, 7.27%; to `COc1ccc(C(=O)/C(Br)=C/C(=O)O)cc1`, -2.93%.
Consider `C[C@@H]1CC(=O)c2c(ccc3c2C(=O)c2cccc(O)c2C3=O)C1`, for which the inhibition is 113%.
With `Cc1cc(N2CCCCC2)nc2ccccc12` the figure was 12.2%; with `O=C(O)c1ccc(/C=C2/SC(=S)N(c3cccc(C(F)(F)F)c3)C2=O)cc1`, 4.63%; with `C=CCN(C)CCCCCCOc1ccc(C(=O)c2ccc(Br)cc2)c(F)c1`, 8.93%.
Turning to `OCc1ccc(-c2ccc(-c3ccc(CO)s3)o2)s1`, the inhibition turned out to be 102%.
With `COc1ncc2cc(C(=O)Nc3cc(C(=O)NCc4cccc(Cl)c4)ccc3Cl)c(=O)[nH]c2n1` the figure was 4.52%; with `COc1ccc(N(C)c2nc(C)nc3ccccc23)cc1`, -1.78%; with `CCCCc1oc2ccc(NS(C)(=O)=O)cc2c1C(=O)c1ccc(OCCCN(CCCC)CCCC)cc1`, 18.6%.
With `CN[C@@H]1[C@H](OC2[C@H](O[C@H]3[C@H](O)[C@@H](O)[C@H](N=C(N)N)[C@@H](O)[C@@H]3N=C(N)N)O[C@@H](C)[C@]2(O)C=O)O[C@@H](CO)[C@H](O)[C@H]1O` (some centres not stated) the figure was 17.6%; with `CCCOC(=O)c1ccc(O)cc1`, 73%.
With `O=C1NC(=O)c2cc(Nc3ccc(F)cc3)c(Nc3ccc(F)cc3)cc21` the figure was 41.3%; with `Cc1ccc2c(c1CCC(=O)O)CC[C@@H](NS(=O)(=O)c1ccc(Cl)cc1)C2`, -3.38%; with `CN(C)C(=N)NCCC[C@H](N)C(=O)O`, 23.2%.
For `O=C(O)[C@H]1O[C@H](Oc2cc3oc(-c4ccccc4)cc(=O)c3c(O)c2O)[C@H](O)[C@@H](O)[C@@H]1O`, the inhibition stood at 61.7%.
`COC(=O)Nc1ccc(-c2nc(N3CCOCC3)c3cnn(C4CCN(Cc5cccnc5)CC4)c3n2)cc1`: the inhibition is -1.91%.
To `Cc1ccc(C(=O)Nc2ccc(CN3CCN(C)CC3)c(C(F)(F)F)c2)cc1C#Cc1cnc2cccnn12` belongs 32.8%; to `COC1/C=C\OC2(C)Oc3c(C)c(O)c4c(O)c(cc(O)c4c3C2=O)NC(=O)/C(C)=C\C=C/C(C)C(O)C(C)C(O)C(C)C(OC(C)=O)C1C` (configuration not stated), 5.48%.
To `CCOC(=O)c1c(C)n(C)c2ccc(O)cc12` belongs 60.5%; to `CC(C)n1nc(C#Cc2ccccc2)c2c(N)ncnc21`, 19%.
To `NCC(=O)N[C@@H](CCC(N)=O)C(=O)O` (H-Gly-Gln-OH) belongs 29.1%.
With `COc1ccc(C(=O)N2CCCc3cc(C4=NNC(=O)SC4C)ccc32)cc1OC` (configuration not stated), the inhibition is 7.12%.
To `Nc1nc2ccc(OC(F)(F)F)cc2s1` belongs 72.9%; to `Cc1cc(-c2ccc3c(c2)CC[C@H]3N2CC3(CCN(C(=O)Cc4cn5cc(C)sc5n4)CC3)C2)ncn1`, 0.83%.
To `CCCCn1ccc(N2CCC(c3ccccc3)CC2)c(Cl)c1=O` belongs 59.9%.

These data come from ChEMBL document CHEMBL4808148, “HDAC6 screening dataset using tau-based substrate in an enzymatic assay yields selective inhibitors and activators” (2021).
